Bioassay records: PubChem, several laboratories
HGIII-sPLA2 inh – Blocks human group III sPLA2 activity; QFRET BODIPY PC-A2 liposome hydrolysis, fluorescence; inhibition, % at 12.2 µM; hit rate 0.56% among 370,000; AID 743126; Q9NZ20;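 active = inhibition above mean plus 3 SD of compounds lying within the high and low control bounds, cut at about 19% in these data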
CR mimetic SO – yeast age-related superoxide inhibition as caloric restriction mimetic. S. cerevisiae aged cells, superoxide DHE fluorescence; stronger effect = lower value. superoxide response (% of plate mean), % at 10 µM. hit rate 0.18% among 330,000;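 active = superoxide response under a set limit, about three screen SD below normal, cut at about 65% in these data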;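 note: yeast aged for seven days with compound at 30 °C before DHE staining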
PLC-gamma1 inh – inhibitors of human phospholipase C gamma1 | P19174 | purified PLC-gamma1, fluorogenic substrate, fluorescence | inhibition, % at 12.2 µM | hit rate 0.84% among 370,000 | AID 720700; in the data active = inhibition above about 9.5%
PLCb3 inh – PLC-beta3 (human) inhibition, primary screen. Purified PLC-beta3, fluorogenic substrate, fluorescence. hit rate 0.18% among 370,000. inhibition, % at 12.2 µM. AID 720704; in the data active = inhibition above about 11%
HIF act – HIF pathway transcriptional activation; U2OS HRE-luciferase reporter, luminescence; normalized: DMSO 0%, desferrioxamine 100%; activation, % at 7.5 µM (by protocol); hit rate 0.32% among 300,000; AID 1910;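 active = mean activation of at least 10% of the iron chelator positive control signal, with at least half of replicates also reaching 10%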
AHR activator – human AHR activation | AHR-responsive luciferase reporter cells, luminescence | AID 2796 | hit rate 2.5% among 320,000 | P35869 | activation, % at 5 µM; in the data active = activation above about 47%
hGIII sPLA2 conf – human GIII-sPLA2 inhibition, confirmation; shares compounds with HGIII-sPLA2 inh; recombinant hGIII-sPLA2, BODIPY PC-A2 QFRET fluorescence; AID 743280; inhibition, % at 12.2 µM; hit rate 34% among 2,000;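 active = mean inhibition across triplicates above the hit cutoff set in the earlier primary screen, cut at about 19% in these data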
BODIPY interf – counter-screen for HGIII-sPLA2 inhibitors: 535nm fluorescence interference; shares compounds with HGIII-sPLA2 inh; BODIPY FL product fluorescence interference, QFRET; inhibition, % at 12.2 µM; hit rate 8.5% among 2,000; AID 743282;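 active = average inhibition above the solvent-only control mean plus 3 SD, cut at about 6% in these data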
535nm interf DR – counter-screen for HGIII-sPLA2 inhibitors: 535nm fluorescence interference, dose response. shares compounds with HGIII-sPLA2 inh. AID 743455. IC50, µM. BODIPY FL product fluorescence interference, cell-free. 240 tested, under 10 active;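 active = IC50 at or below 10 µM; inactive = IC50 above 10 µM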
Each line names hits and unclear results; the compound was inactive in the other large screens (follow-up assays come after a bar, where shown). Most compounds without a hit are left out; they make up all but 3.9% or so of the library.

CSc1ncc(Cl)c(C(=O)Nc2cccc3ccccc23)n1	none
O=[N+]([O-])c1ccccc1C(=Nc1ccccc1)c1c(O)cc(O)cc1O	HGIII-sPLA2 inh 26 (no result: CR mimetic SO, HIF act, AHR activator) | hGIII sPLA2 conf inactive | BODIPY interf inactive
O=C(O)C1CC=CCC1C(=O)Nc1ccc(N2CCN(Cc3ccccc3)CC2)cc1 (stereo not given)	none
Cc1ccc(-c2cc(C(=O)NN=Cc3c(O)ccc4ccccc34)[nH]n2)cc1C	HGIII-sPLA2 inh 26 (no result: CR mimetic SO, HIF act, AHR activator) | hGIII sPLA2 conf inactive | BODIPY interf inactive
O=C(NC1C2CCCC1CN(C1CC1)C2)c1ccc(Cl)cc1 (stereo not given)	HGIII-sPLA2 inh 20 (no result: AHR activator) | hGIII sPLA2 conf inactive | BODIPY interf inactive
Cc1cccc(Nc2nc(-c3ccccn3)cs2)n1	none
O=C(NC(=S)N1CCN(c2ccc(C(F)(F)F)cc2[N+](=O)[O-])CC1)c1cccs1	HGIII-sPLA2 inh 31 | hGIII sPLA2 conf 47 | BODIPY interf 9.5
N=C1C(c2nc3ccccc3[nH]2)=C(O)CN1c1ccc(CC(=O)O)cc1	none
O=C(NC1CCC(O)CC1)c1ccc(-c2ccc(Cl)cc2)o1 (stereo not given)	none
O=C(NNc1nc2cc3c(cc2s1)OCCO3)c1ccc(F)cc1	none
COc1ccc(-c2cc(-c3ccccc3)nc3ncnn23)cc1	none
CCCC[C@H]1C2CC(OC(=O)NCCCc3ccccc3)C(C2)[C@H]2CCCCN21 (stereo not given in full)	none (no result: CR mimetic SO, HIF act, AHR activator)
Cc1cccc(C(=O)NC(=S)N2CCN(C(=S)NC(=O)c3cccc(C)c3)CC2)c1	HGIII-sPLA2 inh 29 | hGIII sPLA2 conf inactive | BODIPY interf inactive
CC(C)NC(=S)N/N=C/c1cc(Br)ccc1O	HGIII-sPLA2 inh 29 | hGIII sPLA2 conf inactive | BODIPY interf inactive
O=C(N/N=C/c1sc2ccccc2c1O)c1cccc2ccccc12	HGIII-sPLA2 inh 31, HIF act 12 | hGIII sPLA2 conf inactive | BODIPY interf inactive
CCC(=O)Nc1cccc(NC(=S)NC(=O)c2ccc(Cl)cc2Cl)c1	HGIII-sPLA2 inh 21.0 | hGIII sPLA2 conf inactive | BODIPY interf inactive
CN1C2=N[C@@H](c3ccc4c(c3)OCO4)CC(=O)N2/C(=C\c2ccccc2)[C@@H]1c1ccccc1	none (no result: CR mimetic SO, HIF act, AHR activator)
COc1ccc(N2C[C@@]3(O)CC[C@@H](O)[C@@H](OC)[C@@H]3[C@@](C)(O)[C@@H]2CC=C(C)C)cc1	none (no result: CR mimetic SO, HIF act, AHR activator)
S=c1[nH]nc2ccc3ccccc3n12	HGIII-sPLA2 inh 26 (no result: CR mimetic SO, HIF act, AHR activator) | hGIII sPLA2 conf 23 | BODIPY interf inactive
N#CC(C#N)=c1ccc2c(c1)NC1(CCCCC1)N=2	HGIII-sPLA2 inh 38 | hGIII sPLA2 conf 61 | BODIPY interf 18
CCCc1cc(C(=O)NNC(=S)NCC2CCCO2)cs1 (stereo not given)	HGIII-sPLA2 inh 23 | hGIII sPLA2 conf inactive | BODIPY interf inactive
NC(=S)N/N=C/c1c(O)ccc2ccccc12	HGIII-sPLA2 inh 35 | hGIII sPLA2 conf 21 | BODIPY interf inactive
CC(C)Nc1nc(NC(N)=S)nc(NC(C)C)n1	HGIII-sPLA2 inh 21.6 | hGIII sPLA2 conf 20.2 | BODIPY interf inactive
CC(C)(C)c1ccccc1NC(=O)Nc1nc(C(N)c2ccccc2Cl)cs1 (stereo not given)	HGIII-sPLA2 inh 20 (no result: CR mimetic SO, HIF act, AHR activator) | hGIII sPLA2 conf inactive | BODIPY interf inactive
O=C(OCCCOC(=O)c1ccccc1O)c1ccccc1O	none
COc1ccc(/C=C/c2ccc3ccccc3[n+]2C)cc1OC	none (no result: HGIII-sPLA2 inh, PLC-gamma1 inh, PLCb3 inh)
N#Cc1ccc(N[C@@H]2CCN3C(=O)c4ccccc4[C@@H]3C[C@H]2O)cc1	none (no result: HIF act, AHR activator)
CCC(=O)N(Cc1ccco1)C1CC(=O)N(c2ccccc2)C1=O (stereo not given)	none
Cc1cc(C(=O)NCC(=O)OCC(=O)N(C(C)C)C(C)C)ccc1[N+](=O)[O-]	HGIII-sPLA2 inh 21.3 | hGIII sPLA2 conf inactive | BODIPY interf inactive
CCOc1ccc(NC(=O)/C=C/c2ccc(OC)cc2)c([N+](=O)[O-])c1	HGIII-sPLA2 inh 26 | hGIII sPLA2 conf inactive | BODIPY interf inactive
Cc1ccc(N2CC(C(=O)NCc3nnnn3-c3ccc(C)c(C)c3)CC2=O)cc1 (stereo not given)	none
COc1ccc(/C=C(\NC(=O)c2cccs2)C(=O)NC(C)(C)C)cc1OC	none
CCn1c(O)c(N=NC(=O)CNC(=O)/C=C/c2ccccc2)c2ccccc21	none
Cc1cccc2c(N)c3c(nc12)CCCC3 (tested in a mixture with another compound)	none (no result: CR mimetic SO, HIF act, AHR activator)
COc1ccc(CC(=O)NCCS(=O)(=O)N2CCN(c3ccccc3OC)CC2)cc1	none
CCOC(=O)[C@]12CCCC3=C1N(CCC3)C(=O)[C@@H](CC(=O)N1CCOCC1)C2	none (no result: CR mimetic SO, HIF act, AHR activator)
CCCCNC(=O)CCn1c(=O)c2ccccc2n(CC(=O)NCCc2ccc(OC)c(OC)c2)c1=O	HGIII-sPLA2 inh 21 | hGIII sPLA2 conf inactive | BODIPY interf inactive
CS(=O)(=O)c1ccc(NC(=O)c2cccc(S(=O)(=O)N3CCN(Cc4ccccc4)CC3)c2)cc1	none
CCCC(=O)NCCCCNC(=O)CCC	none
CCCCNC(=S)NNC(=O)c1ccc(Br)o1	HGIII-sPLA2 inh 30 | hGIII sPLA2 conf 31 | BODIPY interf inactive | 535nm interf DR inactive
CCCCc1ccc(NC(=S)N2CCN(C)CC2)cc1	none
Cn1nc(NC(=O)C(F)(F)F)c2nccnc21	none (no result: CR mimetic SO, HIF act, AHR activator)
COc1cccc(/C=N/NC(=O)C(=O)Nc2ccccc2OC(F)(F)C(F)F)c1	HGIII-sPLA2 inh 21 (no result: HIF act) | hGIII sPLA2 conf inactive | BODIPY interf inactive
O=C(Nc1nc(-c2ccccn2)cs1)c1ccc(Cl)s1	HGIII-sPLA2 inh 27 (no result: HIF act) | hGIII sPLA2 conf 24 | BODIPY interf inactive
CCN1CCCCC(NC(C)=O)C1=O (stereo not given)	none (no result: CR mimetic SO, HIF act, AHR activator)
C[C@@H](NC(=O)c1[nH]cnc1C(=O)Nc1nccs1)c1ccccc1	none (no result: HIF act)
O=C(/C=C(\Nc1cc(Cl)c(Cl)c(Cl)c1)c1ccccc1)c1ccccc1	none (no result: CR mimetic SO, HIF act, AHR activator)
CCSc1nnc([C@@H](NC(=O)OC(C)(C)C)C(C)C)o1	HGIII-sPLA2 inh 19.4 | hGIII sPLA2 conf inactive | BODIPY interf inactive
CCOc1ccccc1Nc1cc2n(c(=O)n1)CCc1cc(OC)c(OC)cc1-2	HGIII-sPLA2 inh 82.0 | hGIII sPLA2 conf inactive | BODIPY interf inactive
Nc1ccc2c3c(ccc([N+](=O)[O-])c13)CC2	HGIII-sPLA2 inh 23 (no result: CR mimetic SO, HIF act, AHR activator) | hGIII sPLA2 conf 34 | BODIPY interf 6.6
O=C(CCn1nnc(-c2cccs2)n1)N1CCCCC1	none (no result: CR mimetic SO, HIF act, AHR activator)
CC(C)(CNCc1ccccc1)NS(=O)(=O)c1ccccc1	none (no result: HIF act)
Cc1cccc(NC(=S)NCCCN2CCOCC2)c1	HGIII-sPLA2 inh 19 | hGIII sPLA2 conf inactive | BODIPY interf inactive
CCOc1ccc(C(=O)NC(=S)Nc2cccnc2)cc1[N+](=O)[O-]	none
